Results on 36 compounds are retold here after PubChem BioAssay.

Torsin-1A (Homo sapiens), sequence (O14656 whole entry, looked up): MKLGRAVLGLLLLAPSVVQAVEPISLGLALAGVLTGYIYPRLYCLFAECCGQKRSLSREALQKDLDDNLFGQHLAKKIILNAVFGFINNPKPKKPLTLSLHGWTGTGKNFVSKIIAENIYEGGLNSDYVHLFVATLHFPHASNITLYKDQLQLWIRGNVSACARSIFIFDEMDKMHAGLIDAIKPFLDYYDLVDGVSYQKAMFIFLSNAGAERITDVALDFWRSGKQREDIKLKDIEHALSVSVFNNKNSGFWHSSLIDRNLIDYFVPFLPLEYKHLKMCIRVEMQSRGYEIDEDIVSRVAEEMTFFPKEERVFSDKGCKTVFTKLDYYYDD

The experiment concerns the target Torsin-1A (Homo sapiens) (UniProt O14656). The experiment in a line: torsin A mutant lysate binding on microarrays – cell lysate, small-molecule microarray, COS7 lysate, 635/667 nm fluorescence, primary screen (AID 1150).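 Note: score pools 667 nm emission and signal to noise measuring lysate protein binding.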 Particulars: COS7 hTOR1A mutant lysate, 635 nm fluorescence, higher = more signal.
Consider `CCOC(=O)CCN1C(=O)[C@H]2[C@H]3[C@H](O)[C@H](O)CC(=NOCC=C(C)CCC=C(C)C)[C@H]3CC[C@H]2C1=O`, for which the composite z-score worked out at 0.355. As for `CCOC(=O)[C@H](Cc1ccccc1)NC(=O)CCC1CC(OC(=O)NCc2cccc3ccccc23)CC2(CCCC(COC(=O)NCCOc3ccccc3)O2)O1` (stereo partly specified), the figure is 1.47; as for `CCOC(=O)[C@H](CC(C)C)NC(=O)CCC1CC(OC(=O)NCCc2ccc(F)cc2)CC2(CCCC(COC(=O)NCCCN3CCCC3=O)O2)O1` (stereo partly specified), 0.1. As to `CC(=O)OC[C@H]1O[C@H](CC=NOC(C)CN2CCCCc3nc(C)c(C)cc32)C=C[C@@H]1OC(C)=O` (stereo partly specified), the composite z-score stood at 2.9. As for `C#CCCCON=C1[C@H]2CCn3c(=O)n([C@@H](CC)c4ccccc4)c(=O)n3[C@H]2[C@H](O)[C@@H]2O[C@H]12`, the composite z-score is 0.472. As for `CO[C@H]1C[C@@H]2C[C@H](O)CC(CC(=O)O[C@@H](C=CCC(C)C)C[C@@H]3CC[C@H](C)[C@@H](C1)O3)O2`, the figure is 0.183. The figure for `C=CC[C@@H]1C=C[C@H](ON=C[C@@H](NS(=O)(=O)c2ccc(C)cc2)[C@H](C)C=CCC(=O)OC)[C@@H](CO)O1` is 0.634. `CO[C@H]1COC(=O)CCC[C@H](C)[C@@H](OC)COC(=O)CC=C[C@@H]1C`: the composite z-score was 0.861. The figure for `O=C(NN=C1C[C@@H](O)[C@@H](O)[C@@H]2[C@@H]3C(=O)N(Cc4ccccc4)C(=O)[C@@H]3CC[C@H]12)OCc1ccccc1` is 0.983. The figure for `CCOC(=O)[C@H](CC(C)C)NC(=O)CCC1CC(OC(=O)NCCc2ccc(F)cc2)CC2(CCCC(COC(=O)NCc3cccc4ccccc34)O2)O1` (stereo partly specified) is 0.184; for `CCN1C(=O)[C@H]2[C@H]3[C@H](O)[C@H](O)CC(=NOCC(C)C)[C@H]3CC[C@H]2C1=O` it is 0.303; for `COC(OC)[C@@H](C)[C@H](OC)[C@@H](C)[C@H](OC)c1ccccc1` it is -0.252. `COC(=O)[C@H](C)NC(=O)CCC1CC(OC(=O)NCc2ccc3c(c2)OCO3)CC2(CCCC(COC(=O)NCc3ccccc3)O2)O1` (stereo partly specified) showed a composite z-score of 0.177. On to `CO[C@@H](C1CCCCC1)[C@@H](C)[C@H](OCc1cccc(Br)c1)[C@@H](C)CO`, for which the composite z-score stood at 0.467.

Take `CC(C)CON=C1[C@H]2CCn3c(=O)n(C)c(=O)n3[C@H]2[C@H](O)[C@@H]2O[C@H]12`: the composite z-score was -0.0543.

Turning to `C[C@]12CCC3c4ccc(OCC5CO5)cc4CCC3C1CC[C@@H]2O` (stereo partly specified), the composite z-score came to 0.241. In turn, `CO[C@@H]1C=CCC(=O)N[C@@H](C)C(=O)OC[C@@H](OC)[C@H](C)C=CCC(=O)OC[C@H]1C` registered a composite z-score of 2.21.

On to `OC[C@H]1O[C@H](C#Cc2ccccc2)C=C[C@@H]1O`, for which the composite z-score was 0.141. The figure for `CC(C)[C@@H](OCc1ccccc1)[C@H](C)C=NO[C@H](C)c1cn([C@@H]2COC[C@H]2O)nn1` is 1.56; for `CN1CCc2nc(-c3ccccc3)c(-c3ccccc3)cc2C1` it is 0.539; for `O=C1[C@H]2[C@H]3[C@H](O)[C@H](O)CC(=NOC[C@@H](O)COCc4ccco4)[C@@H]3CC[C@H]2C(=O)N1Cc1ccc2c(c1)OCO2` it is 3. `CCOC(=O)[C@H](CC(C)C)NC(=O)CCC1CC(OC(=O)NCc2ccc3c(c2)OCO3)CC2(CCCC(COC(=O)NCCc3ccccc3OC)O2)O1` (stereo partly specified): the composite z-score turned out to be 0.582. The compound `C[C@@H]1CC[C@H]2C(=O)OC(CN3C(=O)c4ccccc4C3=O)CN2[C@H]1c1ccc(Br)cc1` (stereo partly specified) had a composite z-score of 0.396. As to `O=C1C=C[C@@H](O)[C@@H]2[C@@H]3C(=O)N(Cc4ccc5c(c4)OCO5)C(=O)[C@@H]3CC[C@@H]12`, the composite z-score is 0.123.

The compound `COC(=O)[C@H](C)NC(=O)CCC1CC(OC(=O)NCc2cccc3ccccc23)CC2(CCCC(COC(=O)NCCCN3CCCC3=O)O2)O1` (stereo partly specified) showed a composite z-score of 0.745. As for `CO[C@@H]1COC(=O)[C@H](COCc2ccccc2)NC(=O)CC=C[C@@H](C)[C@H](OC)COC(=O)[C@@H](C)NC(=O)CC=C[C@H]1C`, the figure is 0.544; as for `CON=C(C)CCN1CCCCc2nc(C)c(C)cc21`, 0.816; as for `C#CCCCON=C1[C@H]2CCn3c(=O)n(Cc4cc5c(cc4Cl)OCO5)c(=O)n3[C@H]2[C@H](O)[C@@H]2O[C@H]12`, 0.248. Regarding `C[C@H]1CC[C@H]2C(=O)N[C@H](Cc3ccccc3)C(=O)N2[C@@H]1c1ccccc1`, the composite z-score came to 0.52. As for `CC(CCN1CCc2nc(-c3ccccc3)c(-c3ccccc3)cc2C1)=NO[C@H](C)c1cn([C@H](CO)Cc2ccccc2)nn1`, the figure is 1.23; as for `C#CCCCON=C1C[C@@H](O)[C@@H](O)[C@@H]2[C@@H]3C(=O)N(C[C@@H]4CCCO4)C(=O)[C@@H]3CC[C@@H]12`, 0.28; as for `CCOC(=O)[C@H](CC(C)C)NC(=O)CCC1CC(OC(=O)NCc2ccc3c(c2)OCO3)CC2(CCCC(COC(=O)NCCOC)O2)O1` (stereo partly specified), 0.354. As for `COc1ccc(OC[C@@H](CO)OC)cc1`, the composite z-score was 0.304. The figure for `COC(=O)[C@@H]1CC[C@H](C)[C@@H](c2ccc(C)cc2)N1C(=O)c1ccc(C=NOC[C@@H](O)[C@H]2O[C@@H]3OC(C)(C)O[C@@H]3[C@H]2O)cc1` is 0.277. As for `CC(=O)OC[C@H]1O[C@H](CC=NO[C@@H](C)c2cn([C@H](CO)Cc3ccccc3)nn2)C=C[C@@H]1OC(C)=O`, the figure is 0.692.

Regarding `COC(=O)[C@H](C)NC(=O)CCC1CC(OC(=O)NCc2ccc3c(c2)OCO3)CC2(CCCC(COC(=O)NCCC(C)C)O2)O1` (stereo partly specified), the composite z-score was 0.593.
